Test results as given in PubChem BioAssay (Tox21).
“And” between values parts separate entries of the source, which are not always exact repeats. Equal values may be shown once. Inconclusive results are not listed. Where a call stands in place of a potency, no number is given. A structure can be active in one record and inactive in another. The source made the active and inactive calls. Calls come from the whole dose curve; as a rule, active = well fitted curve in the direction sought with a large enough effect in the repeat runs; inconclusive = weak or mixed curves; inactive = no such curve, though single readings can be large; an effect the other way counts as inactive or inconclusive.

How the values were obtained:
[1] = A CellTox Green Cytotoxicity Assay to monitor cytotoxicity in HEK293 cells - 40 hour (AID 1224871); note: nearly all actives have a fitted effect of over 45% in size
Method in brief: (§1)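 Dead-cell fluorescence measured kinetically: asymmetric cyanine dye, HEK293, 600 cells/well, 5 h settle, 23 nL cpd/DMSO, 37 C, reads 0–40 h every 8 h.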

[2] = qHTS RealTime-Glo MT Cell Viability Assay in HEK293 cells - 16 hour (AID 1224872); note: top concentration of the series differs between compounds; nearly all actives have a fitted effect of over 50% in size
Method in brief: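 Cells + reagent dispensed (600 cells/well, HEK293) → 5 h at 37 C/5% CO2 → 23 nL compound in DMSO pinned → 40 h at 37 C → luminescence read at 0, 8, 16, 24, 32, 40 h.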

[3] = qHTS RealTime-Glo MT Cell Viability Assay in HepG2 cells - 8 hour (AID 1224873); note: nearly all actives have a fitted effect of over 55% in size; note: potency is the fitted concentration of half-maximal effect
Method in brief: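 HepG2 cells mixed with RealTime-Glo MT reagents (NanoLuc plus cell-permeant prosubstrate) were seeded at 600 cells/well, incubated 5 h at 37 C/5% CO2, then pinned with compounds in DMSO; nonlytic luminescence tracked viability during 40 h treatment.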

[4] = A CellTox Green Cytotoxicity Assay to monitor cytotoxicity in HEK293 cells - 24 hour (AID 1224875); note: series mostly up to about 77 µM; nearly all actives have a fitted effect of over 45% in size
Method in brief: as §1

[5] = A CellTox Green Cytotoxicity Assay to monitor cytotoxicity in HepG2 cells - 16 hour (AID 1224876); note: nearly all actives have a fitted effect of over 45% in size
Method in brief: (§2)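 First, HepG2 cells (600/well) mixed with reagent were plated; second, after 5 h at 37 C they received compounds via pintool; third, fluorescence was measured at 0 h through 40 h at 8 h intervals.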

[6] = qHTS RealTime-Glo MT Cell Viability Assay in HepG2 cells - 32 hour (AID 1224877); note: nearly all actives have a fitted effect of over 55% in size
Method in brief: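 Real-time, nonlytic viability: 600 HepG2 cells/well mixed with NanoLuc enzyme plus prosubstrate; 5 h settle, compound (DMSO) added by pintool; luminescence monitored over 40 h at 37 C.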

[7] = qHTS RealTime-Glo MT Cell Viability Assay in HEK293 cells - 0 hour (AID 1224880); note: top concentration of the series differs between compounds; nearly all actives have a fitted effect of over 45% in size
Method in brief: (§3)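 600 HEK293 cells per well, dispensed already mixed with RealTime-Glo MT reagents. Compound dosing came 5 h later. The same wells were read for luminescence at 0, 8, 16, 24, 32 and 40 h of exposure at 37 C.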

[8] = qHTS RealTime-Glo MT Cell Viability Assay in HEK293 cells - 40 hour (AID 1224874); conditions: RealTime-Glo luminescence; max response: stronger effect = lower value; note: nearly all actives have a fitted effect of over 50% in size
Method in brief: as §3

[9] = A CellTox Green Cytotoxicity Assay to monitor cytotoxicity in HepG2 cells - 24 hour (AID 1224878); note: nearly all actives have a fitted effect of over 45% in size; note: potency is the fitted concentration of half-maximal effect
Method in brief: as §2

[10] = A CellTox Green Cytotoxicity Assay to monitor cytotoxicity in HepG2 cells - 40 hour (AID 1224879); note: nearly all actives have a fitted effect of over 40% in size
Method in brief: as §2

| SMILES | Potency [1] | Potency [2] | Potency [3] | Potency [4] | outcome [5] | outcome [6] | outcome [7] | max response [8] | Potency [9] | Potency [10] | activity change, negative = cytotoxicity [2] |
| --- | --- | --- | --- | --- | --- | --- | --- | --- | --- | --- | --- |
| CC(=O)CCC=C(C)C | inactive | inactive | inactive | inactive | inactive | inactive | inactive |  |  |  |  |
| CC(=O)Oc1ccc(C)cc1 | inactive | inactive | inactive | inactive | inactive | inactive | inactive | 7.12% (inactive) and 1.96% (inactive) |  |  |  |
| CC1(C)OC[C@@H]2O[C@@]3(C(=O)O)OC(C)(C)O[C@H]3[C@@H]2O1 | inactive | inactive | inactive | inactive | inactive | inactive | inactive |  | inactive | inactive |  |
| C=CC[N+](C)(C)CC=C | inactive | inactive | inactive | inactive | inactive | inactive | inactive |  | inactive |  |  |
| C=CC(C)CCCC(C)(C)O (configuration not stated) | inactive | inactive |  | inactive | inactive | inactive | inactive | 5.11% (inactive) and 3.85% (inactive) | inactive | inactive |  |
| CCNc1cccc(C)c1 | inactive | inactive | inactive | inactive | inactive | inactive | inactive |  |  | inactive |  |
| CC(C)CC(=O)CC(C)CC(C)C (configuration not stated) | inactive | inactive | inactive | inactive | inactive | inactive | inactive |  | inactive |  |  |
| CC(C)OP(=O)(CP(=O)(OC(C)C)OC(C)C)OC(C)C | inactive | inactive |  | inactive | inactive | inactive | inactive | 4.3% (inactive) and 0.573% (inactive) | inactive | inactive |  |
| C=CCCCCCCCCC(=O)O | inactive | inactive | inactive | inactive | inactive | inactive | inactive |  |  | inactive |  |
| O=C(O)c1ccc(C(=O)O)c(C(=O)O)c1 | inactive | inactive | inactive | inactive | inactive | inactive | inactive |  | inactive | inactive |  |
| COc1ccc(C)cc1N | inactive | inactive | inactive | inactive | inactive | inactive | inactive |  | inactive | inactive |  |
| C=C(C)C(=O)OCC(C)C | inactive | inactive | inactive | inactive | inactive | inactive | inactive |  | inactive | inactive |  |
| COc1ccc(OC)cc1 | inactive | inactive | inactive | inactive | inactive | inactive | inactive |  |  |  |  |
| CC(=O)c1ccc(O)cc1 | inactive | inactive | inactive | inactive | inactive | inactive | inactive |  | inactive | inactive |  |
| Cc1ccc([N+](=O)[O-])cc1S(=O)(=O)O | inactive | inactive | inactive | inactive | inactive | inactive | inactive |  | inactive | inactive |  |
| CCOCC(=O)O | inactive | inactive | inactive | inactive | inactive | inactive | inactive |  | inactive | inactive |  |
| CC(C)CC(C)O (configuration not stated) | inactive | inactive | inactive | inactive | inactive | inactive | inactive | 6.34% (inactive) and 7.03% (inactive) |  |  |  |
| Cc1ccc2ncccc2c1 | inactive | inactive | inactive | inactive | inactive | inactive | inactive |  | inactive |  |  |
| OCc1ccccc1 | inactive | inactive | inactive | inactive | inactive | inactive | inactive |  |  | inactive |  |
| CCCCCC(=O)O | inactive | inactive | inactive | inactive | inactive | inactive | inactive |  |  | inactive |  |
| CCO[Si](CCCN)(OCC)OCC | inactive | inactive |  | inactive | inactive | inactive | inactive | -7.12% (inactive) and 0.455% (inactive) | inactive | inactive |  |
| CC(O)CC(C)(C)O (configuration not stated) | inactive | inactive | inactive | inactive | inactive | inactive | inactive |  | inactive | inactive |  |
| CCCCCCCC=O | inactive | inactive | inactive | inactive | inactive | inactive | inactive |  | inactive | inactive |  |
| O=C(O)Cn1c(=O)n(Cc2ccc(Br)cc2F)c(=O)c2ccc(Cl)cc21 | inactive | inactive | 21.9 µM (active) and 8.49 µM (active) | inactive | inactive |  | inactive |  |  | inactive |  |
| C[Si]1(C)O[Si](C)(C)O[Si](C)(C)O[Si](C)(C)O1 | inactive | inactive | inactive | inactive | inactive | inactive | inactive |  |  |  |  |
| O=c1[nH]cnc2[nH]ncc12 | inactive | inactive | inactive | inactive | inactive | inactive | inactive |  | inactive | inactive |  |
| CC(=O)OCCOC(C)=O | inactive | inactive | inactive | inactive | inactive | inactive | inactive |  | inactive |  |  |

| SMILES | Potency [1] | Potency [2] | Potency [3] | Potency [4] | outcome [5] | outcome [6] | outcome [7] | max response [8] | Potency [9] | Potency [10] | activity change, negative = cytotoxicity [2] |
| --- | --- | --- | --- | --- | --- | --- | --- | --- | --- | --- | --- |
| CCCCCCCCCCCCCCCCO | inactive | inactive |  | inactive | inactive | inactive | inactive | -1.41% (inactive) | inactive | inactive |  |
| COc1ccc(CCC(C)=O)cc1 | inactive | inactive |  | inactive | inactive | inactive | inactive | 7.39% (inactive) and 0.508% (inactive) |  | inactive |  |
| NCCCCCCN | inactive | inactive |  | inactive | inactive | inactive | inactive | -0.521% (inactive) and 1.93% (inactive) | inactive | inactive |  |
| Cc1ccc(C(C)C)c(O)c1 | inactive | inactive |  | inactive | inactive | inactive | inactive | -11.7% (inactive) and 0.827% (inactive) |  | inactive |  |
| CCCCCCCCCCCCCCCC(=O)OC(C)C | inactive | inactive |  | inactive | inactive | inactive | inactive | 4.79% (inactive) and -1.72% (inactive) | inactive |  |  |
| CC1(C)NC(=O)NC1=O | inactive | inactive |  | inactive | inactive | inactive | inactive | 4.62% (inactive) and 21.9% (inactive) | inactive |  |  |
| COc1cc(OC)c(C(=O)CCCN2CCCC2)c(OC)c1 | inactive | inactive |  | inactive | inactive | inactive | inactive | -11.2% (inactive) and -1.98% (inactive) |  |  |  |
| CCCCCCC=O | inactive | inactive |  | inactive | inactive | inactive | inactive | 0.391% (inactive) and 24.5% (inactive) |  |  |  |
| O=C1c2ccccc2CCc2ccccc21 | inactive | inactive |  | inactive | inactive | inactive | inactive | -14.3% (inactive) and 0.842% (inactive) | inactive | inactive |  |
| C=CC(=O)OCCC(=O)O | inactive | inactive |  | inactive | inactive | inactive | inactive |  | inactive | inactive |  |
| CC1(C)S[C@@H]2[C@H](NC(=O)COc3ccccc3)C(=O)N2[C@H]1C(=O)O | inactive | inactive |  | inactive | inactive | inactive | inactive |  | inactive | inactive |  |
| CCc1ccccc1CC | inactive |  |  | inactive | inactive | inactive | inactive | 10.8% (inactive) and 1.1% (inactive) | inactive | inactive | 1.28% [at 15.8 µM] (inactive) |
| O=C(OCC1CCC2OC2C1)C1CCC2OC2C1 (configuration not stated) | inactive | inactive |  | inactive | inactive | inactive | inactive | 2.18% (inactive) and 1.6% (inactive) |  | inactive |  |
| C=C(C)[C@H]1CC=C(C)C(=O)C1 | inactive | inactive |  | inactive | inactive | inactive | inactive |  | inactive | inactive |  |
| OC1C(O)C(O)C(O)C(O)C1O (configuration not stated) | inactive | inactive |  | inactive | inactive | inactive | inactive | 9.45% (inactive) and 0% (inactive) | inactive | inactive |  |
| Clc1ccccn1 | inactive | inactive |  | inactive | inactive | inactive | inactive |  | inactive | inactive |  |
| O=S(=O)(O)c1ccccc1 | inactive | inactive |  | inactive | inactive | inactive | inactive | 0.0472% (inactive) and -6.62% (inactive) | inactive | inactive |  |
| Brc1ccc(Br)c(Br)c1 |  | inactive | inactive |  | inactive | inactive | inactive | -6.36% (inactive) and -22.4% (inactive) |  |  |  |
| CC(C)(C#N)c1cc(Cn2cncn2)cc(C(C)(C)C#N)c1 | inactive | inactive |  | inactive | inactive | inactive | inactive |  | inactive |  |  |
| CNC(=O)Oc1ccc2c(c1)[C@]1(C)CCN(C)[C@@H]1N2C | inactive | inactive |  | inactive | inactive | inactive | inactive | 4.52% (inactive) and 8.75% (inactive) | inactive |  |  |
| CC(=O)CC(C)(C)O | inactive | inactive |  | inactive | inactive | inactive | inactive |  | inactive | inactive |  |
| O=C(O)c1ccccc1C(=O)O | inactive | inactive |  | inactive | inactive | inactive | inactive |  |  | inactive |  |
| CCCCC(C=O)CC (configuration not stated) | inactive | inactive |  | inactive | inactive | inactive | inactive | -0.352% (inactive) and 2.13% (inactive) | inactive and 14.6 µM (active) |  |  |
| NCCNCCN | inactive | inactive |  | inactive | inactive | inactive | inactive | -1.22% (inactive) and 0.475% (inactive) |  | inactive |  |
| CN(C)CCOC(=O)COc1ccc(Cl)cc1 | inactive | inactive |  | inactive | inactive | inactive | inactive | -6.44% (inactive) and 0.203% (inactive) |  |  |  |
| COc1ccccc1OCC(O)CO (configuration not stated) | inactive | inactive |  | inactive | inactive | inactive | inactive | 1.4% (inactive) and 1.84% (inactive) | inactive |  |  |
